Measurements from PubChem BioAssay (Tox21).
Results filed as inconclusive are left out. The source made the active and inactive calls. Unless noted, calls follow the shape of the dose curve; as a rule, active = well fitted curve in the direction sought with a large enough effect in the repeat runs; inconclusive = weak or mixed curves; inactive = no such curve, though single readings can be large; an effect the other way counts as inactive or inconclusive.

What was measured:
[1] = biological target: Estrogen receptor beta (Homo sapiens) (UniProt Q92731); assay: qHTS assay to identify small molecule agonists of the estrogen receptor beta (ER-beta) signaling pathway (AID 1259377; active = well fitted activation curve with a large enough effect in the signal ratio in the repeat runs, not every such curve was filed as active; the % refers to the signal ratio)
How it was run: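 Reporter cells (HEK293T, ER-beta-UAS-bla) receive compounds or DMSO after a 6 hr pre-incubation. They then incubate 16 hr at 37C/5% CO2, and fluorescence from LiveBLAzer B/G substrate is measured after 2 hours at room temperature.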

[2] = biological target: Estrogen receptor beta (Homo sapiens) (UniProt Q92731); assay: qHTS assay to identify small molecule antagonists of the estrogen receptor beta (ER-beta) signaling pathway (AID 1259378; active = well fitted inhibition curve with a large enough effect in the signal ratio in the repeat runs, not every such curve was filed as active; the % refers to the signal ratio)
How it was run: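 Antagonist mode: compounds added to beta-lactamase reporter HEK293T ER-beta-UAS cells stimulated with E2 (1nM final), 16 hr at 37C. LiveBLAzer B/G FRET substrate, 2 hours room temperature, fluorescence read-out.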

[3] = qHTS assay to identify small molecule agonists of the androgen receptor (AR) signaling pathway in the presence of an antagonist - cell viability counter screen (AID 1259379); also: nearly all actives have a fitted effect of over 25% in size; also: potency is read from the fitted curve at half-maximal effect;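 as to activity change, negative = cytotoxicity: MDA-kb2 human breast cancer cells carrying an MMTV luciferase reporter; series mostly up to about 92 µM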
How it was run: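 Cells: MDA-kb2 (MMTV-luc, AR and GR elements), 3,000/well, 5 hr settle. Added: nilutamide 3.0uM final, then compounds (15 conc.). Incubation: 16 hr, 37C, no CO2. Read-out: CellTiter-Fluor, 1 hr, fluorescence.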

[4] = qHTS assay to identify small molecule agonists of the estrogen receptor beta (ER-beta) signaling pathway - cell viability counter screen (AID 1259380); also: nearly all actives have a fitted effect of over 30% in size; also: potency is read from the fitted curve at half-maximal effect
How it was run: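 HEK293T ER-beta-UAS-bla; 2% CS-FBS; 6 hr pre-plate, 16 hr cpd at 37C/5% CO2; LiveBLAzer read first, then CellTiter-Glo 30 min RT, luminescence.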

[5] = biological target: Androgen receptor (Homo sapiens) (UniProt P10275); assay: qHTS assay to identify small molecule agonists of the androgen receptor (AR) signaling pathway in the presence of an antagonist (AID 1259381; calls by dose curve; also: nearly all actives have a fitted effect of over 15% in size)
How it was run: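 MDA-kb2 cells, 3,000/well, rested 5hr at 37C/0% CO2 → nilutamide 3.0uM final or buffer → compounds, 15 conc. → 16hr at 37C → ONE-Glo, 30min RT → luminescence.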

[6] = qHTS assay to identify small molecule antagonists of the estrogen receptor beta (ER-beta) signaling pathway - cell viability counter screen (AID 1259382);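 also: HEK293T cells carrying ER-beta-UAS-bla reporter stimulated with estradiol; series mostly up to about 92 µM; nearly all actives have a fitted effect of over 55% in size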
How it was run: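 Cells: ER-beta-UAS-bla HEK293T, 2,000/well, 2% CS-FBS, 6 hr settle. Cpd + E2 (1nM final), 16 hr, 37C/5% CO2. Bla FRET substrate 2 hr RT, then CellTiter-Glo 30 min RT, luminescence.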

[7] = biological target: Estrogen receptor (Homo sapiens) (UniProt P03372); assay: qHTS assay to identify small molecule agonists of the estrogen receptor alpha (ER-alpha) signaling pathway in the presence of an antagonist (AID 1259383; calls by dose curve; also: top concentration of the series differs between compounds; nearly all actives have a fitted effect of over 15% in size)
How it was run: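 VM7Luc4E2, endog. ER-alpha + 4×ERE-luc; charcoal-stripped FBS, phenol red-free, 5 d; 24hr plating; +10.0nM ICI-182,780 (final); cpds 15 conc, 22hr, 37C/5% CO2; ONE-Glo luminescence.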

[8] = qHTS assay to identify small molecule agonists or antagonists of the thyroid stimulating hormone receptor (TSHR) signaling pathway - wild type cell line counter screen (AID 1259384; calls by dose curve)
How it was run: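 Counter screen in untransfected Hek293: compounds (15-point titration, triplicate) plus phosphodiesterase inhibitor Ro20-1724 added after 18 h plating; 30 min RT. Intracellular cAMP via competitive d2/cryptate immunoassay, 1 h incubation.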

[9] = biological target: Thyrotropin receptor (Homo sapiens) (UniProt P16473); assay: qHTS assay to identify small molecule antagonists of the thyroid stimulating hormone receptor (TSHR) signaling pathway (AID 1259385; calls by dose curve; also: nearly all actives have a fitted effect of over 20% in size)
How it was run: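 Antagonist mode: compound-treated TSHR-expressing HEK293 cells were stimulated with 1.5 ng/mL TSH (final) in presence of Ro20-1724 for 30 min at RT. HTRF cAMP detection after 1 h; each compound tested at 15 concentrations, triplicate.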

[10] = qHTS assay to identify small molecule agonists of the estrogen receptor alpha (ER-alpha) signaling pathway in the presence of an antagonist - cell viability counter screen (AID 1259386);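 also: cells exposed to compounds for 22 h at 37 °C before the viability read; nearly all actives have a fitted effect of over 30% in size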; also: potency is read from the fitted curve at half-maximal effect; as to activity change, negative = cytotoxicity: series mostly up to about 92 µM
How it was run: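 VM7Luc4E2, stripped-serum pre-culture 5 d; 24hr plating; +ICI-182,780 10.0nM final; cpds 15 conc, 22hr, 37C/5% CO2; CellTiter-Fluor added at 21hr, fluorescence 1hr later.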
% is scaled to controls: 0 for no effect and ±100 for the full control effect.

Sequence of Estrogen receptor beta (Homo sapiens) (Q92731 whole entry, looked up): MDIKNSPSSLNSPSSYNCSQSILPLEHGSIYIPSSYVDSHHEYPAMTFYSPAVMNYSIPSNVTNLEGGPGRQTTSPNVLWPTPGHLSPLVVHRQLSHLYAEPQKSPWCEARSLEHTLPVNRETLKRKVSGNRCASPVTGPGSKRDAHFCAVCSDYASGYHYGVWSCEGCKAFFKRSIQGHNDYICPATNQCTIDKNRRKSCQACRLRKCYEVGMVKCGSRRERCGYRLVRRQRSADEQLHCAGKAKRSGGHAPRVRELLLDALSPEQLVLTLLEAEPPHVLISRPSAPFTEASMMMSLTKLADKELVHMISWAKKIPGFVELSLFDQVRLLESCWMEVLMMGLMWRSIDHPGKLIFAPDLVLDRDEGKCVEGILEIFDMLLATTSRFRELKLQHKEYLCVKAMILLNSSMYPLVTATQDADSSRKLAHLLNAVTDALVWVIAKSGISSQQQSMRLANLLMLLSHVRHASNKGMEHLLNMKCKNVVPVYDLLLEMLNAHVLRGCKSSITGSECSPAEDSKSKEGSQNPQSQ
Sequence of Thyrotropin receptor (Homo sapiens) (P16473 whole entry, looked up): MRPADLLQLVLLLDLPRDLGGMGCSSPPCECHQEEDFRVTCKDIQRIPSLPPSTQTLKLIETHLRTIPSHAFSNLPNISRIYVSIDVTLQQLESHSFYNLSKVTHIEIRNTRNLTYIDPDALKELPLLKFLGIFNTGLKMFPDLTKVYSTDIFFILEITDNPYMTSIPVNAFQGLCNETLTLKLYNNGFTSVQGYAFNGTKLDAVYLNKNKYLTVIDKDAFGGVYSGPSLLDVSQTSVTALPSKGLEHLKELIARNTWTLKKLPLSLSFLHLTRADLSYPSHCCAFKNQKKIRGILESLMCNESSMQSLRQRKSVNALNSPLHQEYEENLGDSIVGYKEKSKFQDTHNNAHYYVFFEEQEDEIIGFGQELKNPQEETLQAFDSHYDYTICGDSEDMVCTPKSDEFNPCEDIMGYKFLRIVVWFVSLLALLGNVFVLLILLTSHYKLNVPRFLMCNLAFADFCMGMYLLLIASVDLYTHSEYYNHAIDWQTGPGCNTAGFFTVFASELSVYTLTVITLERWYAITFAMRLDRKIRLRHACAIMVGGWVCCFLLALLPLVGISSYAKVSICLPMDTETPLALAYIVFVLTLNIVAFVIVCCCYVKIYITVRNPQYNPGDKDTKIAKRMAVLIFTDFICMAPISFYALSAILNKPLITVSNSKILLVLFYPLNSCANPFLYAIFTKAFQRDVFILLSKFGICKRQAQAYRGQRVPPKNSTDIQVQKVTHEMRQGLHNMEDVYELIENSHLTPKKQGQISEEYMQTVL
Sequence of Estrogen receptor (Homo sapiens) (P03372 whole entry, looked up): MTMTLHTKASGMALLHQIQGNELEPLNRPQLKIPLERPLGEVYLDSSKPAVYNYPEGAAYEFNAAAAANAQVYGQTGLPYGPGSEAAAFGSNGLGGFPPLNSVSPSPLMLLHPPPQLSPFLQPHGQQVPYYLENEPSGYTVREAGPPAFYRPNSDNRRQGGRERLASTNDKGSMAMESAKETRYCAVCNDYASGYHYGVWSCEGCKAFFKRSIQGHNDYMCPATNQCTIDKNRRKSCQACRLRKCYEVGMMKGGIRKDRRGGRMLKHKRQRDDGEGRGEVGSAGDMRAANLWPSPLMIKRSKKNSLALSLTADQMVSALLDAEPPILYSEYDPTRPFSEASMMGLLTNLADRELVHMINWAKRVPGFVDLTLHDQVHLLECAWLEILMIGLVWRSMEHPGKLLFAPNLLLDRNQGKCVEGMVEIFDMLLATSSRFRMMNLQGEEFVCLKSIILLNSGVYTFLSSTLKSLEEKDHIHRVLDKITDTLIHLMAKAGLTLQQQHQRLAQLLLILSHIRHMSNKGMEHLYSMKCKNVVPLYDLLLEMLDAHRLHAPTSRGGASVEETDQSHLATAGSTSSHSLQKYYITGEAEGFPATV
Sequence of Androgen receptor (Homo sapiens) (P10275 whole entry, looked up): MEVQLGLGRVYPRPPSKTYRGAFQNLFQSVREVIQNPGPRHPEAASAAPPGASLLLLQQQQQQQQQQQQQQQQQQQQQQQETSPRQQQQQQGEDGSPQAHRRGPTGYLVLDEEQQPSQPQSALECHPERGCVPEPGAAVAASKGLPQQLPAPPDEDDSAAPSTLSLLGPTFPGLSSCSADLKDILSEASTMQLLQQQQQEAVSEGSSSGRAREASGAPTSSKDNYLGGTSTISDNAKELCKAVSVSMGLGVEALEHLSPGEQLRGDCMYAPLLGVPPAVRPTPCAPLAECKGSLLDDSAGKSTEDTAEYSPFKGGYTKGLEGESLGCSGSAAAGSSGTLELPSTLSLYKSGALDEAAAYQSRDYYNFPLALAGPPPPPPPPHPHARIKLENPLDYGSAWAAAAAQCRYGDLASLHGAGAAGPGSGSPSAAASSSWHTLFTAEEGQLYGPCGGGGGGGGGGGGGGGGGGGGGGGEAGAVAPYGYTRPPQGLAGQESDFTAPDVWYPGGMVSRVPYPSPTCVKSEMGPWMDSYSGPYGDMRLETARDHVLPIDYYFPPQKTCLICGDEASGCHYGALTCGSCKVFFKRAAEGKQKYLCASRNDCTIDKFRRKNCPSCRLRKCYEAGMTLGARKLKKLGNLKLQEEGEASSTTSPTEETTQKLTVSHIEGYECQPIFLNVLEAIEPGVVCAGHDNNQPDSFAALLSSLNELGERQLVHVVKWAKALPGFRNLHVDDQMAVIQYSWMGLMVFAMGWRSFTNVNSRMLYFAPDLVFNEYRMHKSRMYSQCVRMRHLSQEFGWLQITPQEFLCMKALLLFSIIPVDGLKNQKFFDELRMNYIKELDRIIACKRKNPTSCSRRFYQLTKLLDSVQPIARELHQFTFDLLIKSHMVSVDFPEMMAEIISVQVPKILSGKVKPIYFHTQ

Cc1cn([C@H]2C[C@H](F)[C@@H](CO)O2)c(=O)[nH]c1=O
inactive: Potency [1] | Potency [2] | Potency [3] | Potency [4] | Potency [5] | Potency [6] | Potency [7] | Potency [8] | Potency [9] | Potency [10]

C=CC(=O)O
inactive: Potency [1] | Potency [2] | Potency [3] | Potency [4] | Potency [6] | Potency [7] | Potency [8] | Potency [9] | Potency [10]

Cc1cc([N+](=O)[O-])ccc1N
active: Potency [3] 53.8 µM | Potency [10] 47.9 µM
inactive: Potency [1] | Potency [2] | Potency [4] | Potency [6] | Potency [7] | Potency [8] | Potency [9]

CC(C)C(=O)OCCOc1ccccc1
inactive: Potency [1] | Potency [2] | Potency [3] | Potency [4] | Potency [6] | Potency [7] | Potency [8] | Potency [9] | Potency [10]

CCCCCCCCCCCCCC(=O)OCC(O)CO (stereo not drawn)
inactive: Potency [1] | Potency [2] | Potency [3] | Potency [4] | Potency [5] | Potency [6] | Potency [8] | Potency [9] | Potency [10]

CC1CCCC(=O)C1=O (stereo not drawn)
inactive: Potency [1] | Potency [2] | Potency [3] | Potency [4] | Potency [5] | Potency [6] | Potency [10]

CCC(CO)(CO)CO
inactive: Potency [1] | Potency [2] | Potency [3] | Potency [4] | Potency [5] | Potency [6] | Potency [7] | Potency [8] | Potency [9]

CCN(CC)c1ccc(C(=C2C=CC(=[N+](CC)CC)C=C2)c2ccc(S(=O)(=O)O)cc2S(=O)(=O)[O-])cc1
active: Potency [3] 27.3 µM | Potency [4] 27.3 µM
inactive: Potency [1] | Potency [2] | Potency [5]

O=C(Nc1ccc(C(=O)O)c(O)c1)c1ccccc1
inactive: Potency [1] | Potency [2] | Potency [3] | Potency [4] | Potency [6] | Potency [7] | Potency [8] | Potency [9] | Potency [10]

NC(=O)CCCCC(N)=O
inactive: Potency [1] | Potency [2] | Potency [3] | Potency [4] | Potency [6] | Potency [7] | Potency [8] | Potency [9] | Potency [10]

CC1CCCO1 (stereo not drawn)
inactive: Potency [1] | Potency [2] | Potency [3] | Potency [4] | Potency [6]

C1=CCC2CC=CC2C1 (stereo not drawn)
inactive: Potency [1] | Potency [2] | Potency [3] | Potency [4] | Potency [5] | Potency [6] | Potency [8] | Potency [9] | Potency [10]

CCN(CC)CC(=O)Nc1c(C)cccc1C(=O)OC
inactive: Potency [1] | Potency [2] | Potency [3] | Potency [4] | Potency [6] | Potency [7] | Potency [8] | Potency [9] | Potency [10]

CC(C)(C)CCCCCCOC(=O)c1ccccc1C(=O)OCCCCCCC(C)(C)C
inactive: Potency [1] | Potency [2] | Potency [3] | Potency [4] | Potency [6] | Potency [7] | Potency [8] | Potency [9] | Potency [10]

CC(CO)(CO)C(=O)O
inactive: Potency [1] | Potency [2] | Potency [3] | Potency [4] | Potency [6] | Potency [7]

O=P(O)(O)Oc1ccccc1
inactive: Potency [1] | Potency [2] | Potency [3] | Potency [4] | Potency [6] | Potency [7] | Potency [8] | Potency [9]

CCC(C)(C)C(=O)O
inactive: Potency [1] | Potency [2] | Potency [3] | Potency [4] | Potency [5] | Potency [6] | Potency [7] | Potency [8] | Potency [9] | Potency [10]

O=c1[nH][nH]c(=O)c2cc([N+](=O)[O-])ccc12
inactive: Potency [1] | Potency [2] | Potency [3] | Potency [4] | Potency [6] | Potency [7] | Potency [8] | Potency [9]

Cc1cc(CCCOc2c(C)cc(-c3noc(C(F)(F)F)n3)cc2C)on1
inactive: Potency [1] | Potency [2] | Potency [3] | Potency [4] | Potency [5] | Potency [6] | Potency [8] | Potency [10]

O=NN(CCCl)C(=O)NCCCl
inactive: Potency [1] | Potency [2] | Potency [3] | Potency [4] | Potency [5] | Potency [6] | Potency [7] | Potency [8] | Potency [9] | Potency [10]

O=C(O)CNC(=O)c1ccccc1I
inactive: Potency [1] | Potency [2] | Potency [3] | Potency [4] | Potency [6] | Potency [7] | Potency [8] | Potency [9] | Potency [10]

CC1=CC[C@@H]2C[C@H]1C2(C)C
inactive: activation [1] -1.23% [at 19 µM] | activity, negative = inhibition [2] -3.84% [at 19 µM] | activity change, negative = cytotoxicity [3] 0.221% [at 19 µM] | activity change, negative = cytotoxicity [4] 5.66% [at 19 µM] | activity change, negative = cytotoxicity [6] 4.03% [at 19 µM] | activation [7] -0.899% [at 19 µM] | cAMP activity change [8] -1.96% [at 18.9 µM, stronger effect = higher value] | activity change, negative = inhibition [9] 8.95% [at 19 µM] | activity change, negative = cytotoxicity [10] 3.72% [at 19 µM]

Oc1cccc2[nH]ccc12
inactive: Potency [1] | Potency [2] | Potency [3] | Potency [4] | Potency [5] | Potency [6] | Potency [7] | Potency [8] | Potency [9] | Potency [10]

CC[C@H]1OC(=O)[C@H](C)[C@@H](O[C@H]2C[C@@](C)(OC)[C@@H](O)[C@H](C)O2)[C@H](C)[C@@H](O[C@@H]2O[C@H](C)C[C@H](N(C)C)[C@H]2O)[C@](C)(O)C[C@@H](C)CN(C)[C@H](C)[C@@H](O)[C@]1(C)O
inactive: Potency [1] | Potency [2] | Potency [3] | Potency [4] | Potency [6] | Potency [7] | Potency [8] | Potency [9]
